Giardia FBPA inh-1: Giardia lamblia aldolase inhibition; Potency, µM (highest dose often 59.6 µM), for the others: at the highest dose activity, negative = inhibition, most hits filed as inhibitors; purified Giardia FBPA; A8B2U2; AID 2451; 290,000 compounds, 0.71% hits; note: nearly all actives have a fitted effect of over 55% in size
Target sequence (A8B2U2 whole entry, looked up): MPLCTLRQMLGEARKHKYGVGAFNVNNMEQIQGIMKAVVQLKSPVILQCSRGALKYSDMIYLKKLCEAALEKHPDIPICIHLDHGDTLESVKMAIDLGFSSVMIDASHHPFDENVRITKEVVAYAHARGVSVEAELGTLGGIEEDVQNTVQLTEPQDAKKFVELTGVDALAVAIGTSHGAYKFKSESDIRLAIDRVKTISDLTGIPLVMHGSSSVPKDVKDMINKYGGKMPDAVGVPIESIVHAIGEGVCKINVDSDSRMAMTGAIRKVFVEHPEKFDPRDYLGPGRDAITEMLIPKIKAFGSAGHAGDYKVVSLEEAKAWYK
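40 nM FBPA preincubated 10 min at RT with compound (up to 57.5 uM final), then substrate plus GAPDH/TPI/NAD/arsenate coupling and diaphorase/resazurin added. Fluorescence read after 20 min at RT, 525/598 nm.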
Cruzain inh noDet: inhibitors of Trypanosoma cruzi cruzain without detergent. 200,000 compounds, 2.3% hits. Potency, µM, for the others: max response, negative = inhibition, most hits filed as inhibitors. purified cruzain, Z-FR-AMC fluorescence, no detergent;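 note: plate controls were enzyme without inhibitor for no effect and buffer without enzyme for full effect; nearly all actives have a fitted effect of over 40% in size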
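Detergent-free condition (0.00005% Triton X-100) in acetate buffer pH 5.5 with DTT. 1.5 nM enzyme and compound were pre-mixed 15 min, then 2 uM Z-FR-AMC substrate added; reaction progress from fluorescence change between first and third reads (60 s).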
Cruzain Triton: blocks cruzain activity in presence of Triton detergent | purified cruzain, Z-FR-AMC fluorescence, 0.01% Triton | 200,000 compounds, 0.43% hits | AID 1478 | Potency, µM, for the others: max response, negative = inhibition, actives largely listed as inhibitors | P25779;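 note: plate controls were neutral wells for no effect and buffer without enzyme for full effect; nearly all actives have a fitted effect of over 40% in size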
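In this qHTS format, compounds are incubated with 1.5 nM cruzain for 15 min at room temperature before 2 uM Z-FR-AMC is added. Release of AMC is followed at 360/450 nm, and progress is taken as the 60 s fluorescence difference.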
Papain counter: blocks papain protease activity, flagging nonselective cruzain hits | purified papain, Z-FR-AMC fluorescence cleavage | 410 compounds, 41% hits | Potency, µM, inactives show max response, negative = inhibition, usual class: inhibitors | shares compounds with Cruzain Triton;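 note: 0% = no-compound wells and -100% = no-enzyme wells; nearly all actives have a fitted effect of over 35% in size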
Target sequence (P00784 whole entry, looked up): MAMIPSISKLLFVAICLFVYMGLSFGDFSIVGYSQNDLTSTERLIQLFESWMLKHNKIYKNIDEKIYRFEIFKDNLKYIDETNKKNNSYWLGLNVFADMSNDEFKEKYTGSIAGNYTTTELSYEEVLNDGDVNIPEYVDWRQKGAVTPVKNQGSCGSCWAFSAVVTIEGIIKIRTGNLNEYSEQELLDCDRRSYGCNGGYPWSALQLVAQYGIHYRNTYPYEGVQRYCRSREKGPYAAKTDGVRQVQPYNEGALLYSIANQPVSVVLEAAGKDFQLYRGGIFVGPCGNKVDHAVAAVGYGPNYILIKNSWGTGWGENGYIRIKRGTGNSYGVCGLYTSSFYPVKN
Giardia growth: inhibitors of Giardia lamblia growth; 1,500 compounds, 5% hits; Giardia lamblia trophozoite growth inhibition; shares compounds with Giardia FBPA inh-1; Potency, µM (highest dose often 57.5 µM), for inactives: at the top dose activity change, negative = inhibition, actives largely listed as inhibitors;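 note: trophozoites exposed to compound for 48 h at 37 °C; nearly all actives have a fitted effect of over 70% in size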
Mammal cell tox: mammalian cytotoxicity of Giardia aldolase inhibitor hits | shares compounds with Giardia FBPA inh-1 | mammalian cell viability counter-screen, qHTS | Potency, µM (titrated, usually from 57.5 µM), without a hit: at the top dose viability change, negative = toxicity, hits mostly inhibitors | 1,500 compounds, 4% hits | AID 2786;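 note: Chinese hamster ovary cells used as mammalian cytotoxicity surrogate; viability measured as cellular ATP by luminescence; compound exposure lasted 48 h before reading; nearly all actives have a fitted effect of over 60% in size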
Giardia FBPA inh-2: confirmation of Giardia fructose-bisphosphate aldolase inhibitors; 1,500 compounds, 5% hits; AID 2787; shares compounds with Giardia FBPA inh-1; purified Giardia aldolase enzyme activity, qHTS; Potency, µM (top dose mostly 57.5 µM), for the others: top-dose activity change, negative = inhibition, most hits filed as inhibitors; note: nearly all actives have a fitted effect of over 45% in size
Rabbit FBPA inh: blocks rabbit muscle aldolase in Giardia aldolase selectivity test; shares compounds with Giardia FBPA inh-1; Rabbit muscle FBPA enzyme inhibition, selectivity counter-screen; Potency, µM (top dose mostly 57.5 µM), without a hit: at the top dose activity, negative = inhibition, usual class: inhibitors; 1,500 compounds, 4% hits; AID 2794; note: nearly all actives have a fitted effect of over 60% in size
GAPDH coupling: GAPDH inhibition flagged for Giardia aldolase hits; shares compounds with Giardia FBPA inh-1; GAPDH coupling enzyme counterscreen, biochemical, qHTS; Potency, µM (highest dose often 57.5 µM), for the others: at the highest dose activity change, negative = inhibition, actives largely listed as inhibitors; 1,500 compounds, 6% hits; AID 2795; note: nearly all actives have a fitted effect of over 55% in size
The depositor's hits bear a star; [ ] = another dose, or the depositor's remark. Many of the other results were omitted from the sample, so hits are more common in it than they were. Calls come from the whole dose curve; as a rule, active = well fitted curve in the direction sought with a large enough effect; inconclusive = small, poorly fitted or top-dose-only effect, or another doubt; inactive = no such curve, though single readings can be large; an effect the other way counts as inactive or inconclusive. Unless noted, % is set by controls: 0 for no effect and ±100 for the full control effect; potency is the fitted concentration of half-maximal effect.

Screening CCOc1ccc(-c2nn3c(-c4cc(-c5ccccc5)n[nH]4)nnc3s2)cc1 returned Papain counter -3.2%.
`C/C(CC(=O)Nc1cc(Cl)ccc1Cl)=N\NC(N)=S` gave Giardia FBPA inh-1 inconclusive, Cruzain inh noDet 1µM*, Cruzain Triton 1µM* and Papain counter 2.82µM*.
For COc1ccc(C2=CC(c3ccc(F)cc3)n3ncc(C(=O)Nc4ccc(C)cc4)c3N2)cc1 (stereo not drawn) the results were Cruzain inh noDet -27.7% and Cruzain Triton -2.5%.
COc1ccc(-c2nc(NC(=O)c3ccc(OCC(=O)N4CCOCC4)c(OC)c3)sc2C)cc1 was read as Giardia FBPA inh-1 -2.5%, Cruzain inh noDet inconclusive and Cruzain Triton -9.8%.
Screening CCC(Oc1ccccc1)C(=O)Nc1ccc(S(=O)(=O)Nc2cnc3ccccc3n2)cc1 (stereo not drawn) returned Giardia FBPA inh-1 -2.2%, Cruzain inh noDet inconclusive and Cruzain Triton -26.5%.
For Cn1c(=O)c(-c2ccccc2)nn2c3ccccc3nc12 the results were Giardia FBPA inh-1 -2.0%, Cruzain inh noDet -19.0% and Cruzain Triton 1.8%.
Cc1noc(C)c1S(=O)(=O)N(CC(=O)NCc1ccccc1Cl)c1ccc(C(C)C)cc1 was read as Cruzain inh noDet -3.7% and Cruzain Triton -7.8%.
`O=C(c1cc2c(ccc3ccccc32)oc1=O)N1CCCC1` gave Giardia FBPA inh-1 -0.6%, Cruzain inh noDet inconclusive and Cruzain Triton -26.8%.
`COc1cc(C2C(C(=O)Nc3ccc(C)cc3C)=C(C)Nc3nc4ccccc4n32)cc(OC)c1OC` (stereo not drawn) gave Cruzain inh noDet -5.5% and Cruzain Triton -5.4%.
Screening C=CCc1ccc(OCCn2cncn2)c(OC)c1 returned Giardia FBPA inh-1 -2.4%.
For C/C(CC(=O)Nc1ccc(Cl)c(Cl)c1)=N\NC(N)=S the results were Giardia FBPA inh-1 9.98µM*, Cruzain inh noDet 0.316µM*, Cruzain Triton 0.501µM*, Papain counter -14.9%, Giardia growth 1.8%, Mammal cell tox -4.6%, Giardia FBPA inh-2 -2.6%, Rabbit FBPA inh -1.7% and GAPDH coupling 3.2%.
`COc1ccc(C2/C=C\CN(C(=O)c3ccccc3)C(C)C(=O)N2Cc2ccc(F)cc2)cc1` (stereo not drawn) gave Giardia FBPA inh-1 -5.9%.
Cc1ccc(C(=O)N/C(=C\c2cccc([N+](=O)[O-])c2)C(=O)OCN2C(=O)c3ccccc3C2=O)cc1 was read as Giardia FBPA inh-1 1.4%, Cruzain inh noDet 15.8µM*, Cruzain Triton 0.891µM* and Papain counter -4.1%.
For Cc1ccc(C)c(N2CCN(C(=O)CN3C(=O)COc4ccc(S(=O)(=O)N5CCOCC5)cc43)CC2)c1 the results were Cruzain inh noDet inconclusive and Cruzain Triton -0.3%.
Screening O=C(/C=C/c1ccc2c(c1)OCO2)Nc1ccc(-n2nncc2-c2ccccc2)cc1 returned Papain counter 14.1µM*.
COc1ccc([C@H]2[C@H](C(=O)C(C)(C)C)N3N=Cc4ccccc4C3C23C(=O)OC(C)(C)OC3=O)cc1 (stereo partly drawn) was read as Giardia FBPA inh-1 -7.8%, Cruzain inh noDet -0.2% and Cruzain Triton -2.0%.
Screening FC(F)Sc1ccc(N=C2NN=C(c3ccc4c(c3)OCCO4)CS2)cc1 returned Giardia FBPA inh-1 2.3%, Cruzain inh noDet 3.16µM*, Cruzain Triton 0.3% and Papain counter -12.3%.
Screening COc1cccc(-c2nn3c(-c4cc(C)[nH]n4)nnc3s2)c1 returned Giardia FBPA inh-1 7.5%, Cruzain inh noDet 2.9%, Cruzain Triton 1.8% and Papain counter 1.2%.
`Cc1ccc(NC(=O)CSc2cc(=O)n(C)c3ccc(Cl)cc23)c(Br)c1` gave Cruzain inh noDet -7.8% and Cruzain Triton 1.1%.
`CCCn1c2ccc(F)cc2c2nnc(SCCN3CCOCC3)nc21` gave Giardia FBPA inh-1 6.9%.
`O=C(NCCc1nc2ccccc2[nH]1)c1cc([N+](=O)[O-])cc([N+](=O)[O-])c1` gave Giardia FBPA inh-1 0.6%, Cruzain inh noDet -3.7%, Cruzain Triton 3.55µM* and Papain counter 4.9%.
`COc1ccc(-c2nc(SCC(=O)Nc3ccc4c(c3)OCCO4)c(-c3ccc(C)cc3)[nH]2)cc1OC` gave Cruzain inh noDet inconclusive and Cruzain Triton -4.2%.
Screening COc1ccc(-c2nn(CCC(=O)O)cc2/C=C2\SC(N)=NC2=O)cc1OC returned Giardia FBPA inh-1 -4.9%, Cruzain inh noDet 2.8% and Cruzain Triton -3.9%.
Screening C[C@H](CCC(=O)O)[C@H]1CC[C@H]2[C@@H]3[C@@H](O)C[C@@H]4C[C@H](O)CC[C@]4(C)[C@H]3CC[C@]12C returned Giardia FBPA inh-1 20.5%.
For CNc1ccc(Br)cc(C(=O)/C=C/c2cccc(OC)c2OC)c1=O the results were Giardia FBPA inh-1 inconclusive, Cruzain inh noDet inconclusive and Cruzain Triton -16.2%.
`CCn1c2ccc(F)cc2c2nnc(SCCN3CCCCC3)nc21` gave Giardia FBPA inh-1 9.4%, Cruzain inh noDet 12.6µM*, Cruzain Triton 14.1µM* and Papain counter 25.1µM*.
For COc1ccc2cc3cc(C(=O)NCCCN4CCOCC4)oc3nc2c1 the results were Giardia FBPA inh-1 -4.7%, Cruzain inh noDet inconclusive, Cruzain Triton 31.6µM* and Papain counter 15.8µM*.
Screening COCC(C)NC(=O)Cn1c(SCc2ccccc2)nc2ccccc21 (stereo not drawn) returned Giardia FBPA inh-1 -6.2% and Papain counter -7.8%.
`O=C(CCN1Cc2ccccc2C1)c1ccc2c(c1)OCCO2` gave Giardia FBPA inh-1 -5.6%, Cruzain inh noDet inconclusive and Cruzain Triton -25.2%.
COc1cc(CN(C)CCc2ccccn2)cc(OC)c1OC was read as Giardia FBPA inh-1 -29.8%, Cruzain inh noDet -2.1% and Cruzain Triton 4.9%.
CC(C)C[C@H](N)c1nnc(SCc2ccc(Cl)cc2Cl)o1 was read as Cruzain inh noDet 0.7% and Cruzain Triton -2.3%.
For Cn1nc(-c2ccncc2)nc2c(=O)n(C)c(=O)nc1-2 the results were Papain counter -6.5%.
For COc1ccc(-c2cnnn2-c2ccc(NC(=O)/C=C/c3ccc(OC)c(OC)c3)cc2)cc1 the results were Giardia FBPA inh-1 3.0%, Cruzain inh noDet 12.6µM*, Cruzain Triton 3.55µM* and Papain counter -14.4%.
`CC(C)C[C@H](N)c1nnc(S(=O)(=O)Cc2ccc(F)cc2)o1` gave Giardia FBPA inh-1 23.9%, Cruzain inh noDet 12.6µM*, Cruzain Triton 12.6µM* and Papain counter 3.1%.

Source: PubChem BioAssay (National Center for Advancing Translational Sciences (NCATS))
